# “And” between values parts separate entries of the source, which are not always exact repeats. Identical values can stand only once. Inconclusive results are not listed. Unmarked numbers belong to inactive results. The source made the active and inactive calls. Calls come from the whole dose curve; as a rule, active = well fitted inhibition curve with a large enough effect; inconclusive = small, poorly fitted or top-dose-only effect; inactive = flat fitted curve, though single readings scatter.
# Key:
# [1] = test system: CRL-7250; test: Cytotoxic Profiling of Annotated Libraries Using Quantitative High-Throughput Screening (AID 1296008); settings: Five cell lines viability, CellTiter-Glo ATP luminescence, 48-72 h; max response: active compounds read low; note: potency is the fitted concentration of half-maximal effect; for max response: % is set by controls: 0 for no effect and ±100 for the full control effect
# Procedure, shortened: (§1)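 Cytotoxicity was measured as CellTiter-Glo ATP luminescence, read after 10 min at room temperature. Compound treatment of the cells lasted 48 or 72 hr at 37 degrees Celsius in a qHTS format.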
# [2] = test system: HEK293; test: as above; settings: Five cell lines viability, CellTiter-Glo ATP luminescence, 48-72 h; max response: active compounds read low
# Procedure, shortened: as §1
# [3] = test system: HaCat; test: as above; settings: Five cell lines viability, CellTiter-Glo ATP luminescence, 48-72 h; max response: active compounds read low
# Procedure, shortened: as §1
# [4] = test system: KB-3-1; test: as above; settings: Five cell lines viability, CellTiter-Glo ATP luminescence, 48-72 h; max response: active compounds read low
# Procedure, shortened: as §1
# [5] = test system: NIH3T3; test: as above; settings: Five cell lines viability, CellTiter-Glo ATP luminescence, 48-72 h; max response: active compounds read low
# Procedure, shortened: as §1
# [6] = test system: SC27B; test: qHTS profiling for inhibitors of Plasmodium falciparum proliferation (AID 504749);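 note: 0% = DMSO vehicle and full inhibition = artemisinin control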; settings: P. falciparum in erythrocytes, SYBR Green DNA, 72 h; series mostly up to 28.7 µM
# Procedure, shortened: (§2)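 Infected RBCs, 0.3% parasitemia/2.5% Hct final; cpd 72 h, 37 C, 5% CO2; lysis buffer with saponin/triton/SYBR Green I, o/n RT dark; FI 485/535; norm. to artemisinin (0.29 uM) and DMSO.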
# [7] = test system: TAB109; test: as above; settings: P. falciparum in erythrocytes, SYBR Green DNA, 72 h; series mostly up to 28.7 µM
# Procedure, shortened: as §2
# [8] = test system: TAB113; test: as above; settings: P. falciparum in erythrocytes, SYBR Green DNA, 72 h; series mostly up to 28.7 µM
# Procedure, shortened: as §2
# [9] = test system: TAB165; test: as above; settings: P. falciparum in erythrocytes, SYBR Green DNA, 72 h; series mostly up to 28.7 µM
# Procedure, shortened: as §2
# [10] = test system: W2; test: as above; settings: P. falciparum in erythrocytes, SYBR Green DNA, 72 h; series mostly up to 28.7 µM
# Procedure, shortened: as §2
# Note: nearly all actives have a fitted effect of over 60% in size.
compound,measurement,setting,value
CN1CCN(CCOc2cc(OC3CCOCC3)c3c(Nc4c(Cl)ccc5c4OCO5)ncnc3c2)CC1,Potency,[1],10.3 µM (active)
same,Potency,[2],26.4 µM (active) and 16.4 µM (active)
same,Potency,[3],3.32 µM (active) and 366 nM (active)
same,max response,[4],2.81% and -8.03%
same,Potency,[5],1.66 µM (active) and 651 nM (active)
CC(C(=O)O)c1ccc(-c2ccccc2)c(F)c1 (centres undefined),max response,[1],2.91%
same,max response,[2],1.61%
same,outcome,[3],inactive
same,max response,[4],-1.08% and -0.207%
same,max response,[5],-0.252%
COc1ccc2cccc(CCNC(C)=O)c2c1,max response,[1],-2.32%
same,max response,[2],4.38%
same,max response,[3],-1.39%
same,max response,[4],2.52%
same,max response,[5],-3.32%
CC#CCn1c(N2CCC[C@@H](N)C2)nc2c1c(=O)n(Cc1nc(C)c3ccccc3n1)c(=O)n2C,max response,[1],0.558%
same,max response,[2],-21.1%
same,max response,[3],3.66%
same,max response,[4],-0.824%
same,outcome,[5],inactive
CC(C)(C)OC(=O)N[C@H]1CCCCCC=C[C@@H]2C[C@@]2(C(=O)NS(=O)(=O)C2CC2)NC(=O)[C@@H]2C[C@@H](OC(=O)N3Cc4cccc(F)c4C3)CN2C1=O,max response,[1],-21.2%
same,max response,[2],3.03%
same,max response,[3],-10.7%
same,max response,[4],5.38%
same,max response,[5],-0.939%
O=C(O)c1ccccc1C(=O)Nc1ccc(-c2ccccc2)cc1,max response,[1],4.68%
same,max response,[2],-10.6%
same,outcome,[3],inactive
same,max response,[4],9.98%
same,outcome,[4],inactive
same,outcome,[5],inactive
O=C(NCc1ccccc1)c1csc(Nc2ccncn2)n1,Potency,[1],11.8 µM (active)
same,Potency,[2],5.26 µM (active)
same,outcome,[3],inactive
same,max response,[4],3.38% and -16.6%
Clc1ccc(-c2nc3sccn3c2C=NOCc2ccc(Cl)c(Cl)c2)cc1,max response,[1],-8.97%
same,max response,[2],-1.21%
same,outcome,[3],inactive
same,max response,[4],-5.79%
same,max response,[5],-1.3%
COc1ccc(-c2coc3cc(O)ccc3c2=O)cc1,outcome,[1],inactive
same,max response,[2],-7.99%
same,outcome,[3],inactive
same,max response,[4],7.74%
same,max response,[5],-7.78%
CC(C)(C)COc1ccc(-n2cc(C(=O)O)cn2)cc1C#N,outcome,[1],inactive
same,max response,[2],3.28%
same,outcome,[3],inactive
same,max response,[4],7.58%
same,max response,[5],3.94%
NC1CCC(Nc2nc(Nc3ccc(C(=O)N4CCCCC4)cc3)c3ncn(-c4cccc(F)c4)c3n2)CC1 (centres undefined),outcome,[1],inactive
same,outcome,[2],inactive
same,outcome,[3],inactive
same,max response,[4],-2.33%
same,max response,[5],4.66%
CC(=O)N(C)C1(c2ccccc2)CCN(CCC[C@]2(c3ccc(Cl)c(Cl)c3)CCCN(C(=O)c3ccccc3)C2)CC1,max response,[1],-7.82%
same,Potency,[2],662 nM (active) and 18.4 µM (active)
same,Potency,[3],2.35 µM (active) and 20.6 µM (active)
same,Potency,[4],372 nM (active)
O=C(O)CCC1CCC(c2cc(F)ccc2F)(S(=O)(=O)c2ccc(Cl)cc2)CC1 (centres undefined),outcome,[1],inactive
same,max response,[2],-15.1%
same,outcome,[3],inactive
same,outcome,[4],inactive
NC(=O)NN=Cc1ccc([N+](=O)[O-])o1,outcome,[1],inactive
same,max response,[2],1.13%
same,outcome,[3],inactive
same,max response,[4],2.76%
same,outcome,[5],inactive
CC1(C)Cc2c(sc(NC(=S)NC(=O)c3ccccc3)c2C(=O)O)CO1,outcome,[1],inactive
same,outcome,[2],inactive
same,outcome,[3],inactive
same,outcome,[4],inactive
same,outcome,[5],inactive
C[N+]1(C)[C@@H]2CC(OC(=O)[C@H](CO)c3ccccc3)C[C@H]1[C@H]1O[C@@H]12 (some centres undefined),max response,[1],4.18%
same,outcome,[2],inactive
same,outcome,[3],inactive
same,max response,[4],2.27%
same,max response,[5],-3.27%
CC(C)(Cc1ccc2ccccc2c1)NC[C@@H](O)COc1cccc(Cl)c1C#N,outcome,[1],inactive
same,max response,[2],-1.92%
same,max response,[3],-22.6%
same,max response,[4],2.48%
same,max response,[5],-24.7%
Cc1nc(N)sc1-c1ccnc(Nc2ccc(N3CCOCC3)cc2)n1,Potency,[1],9.35 µM (active) and 5.17 µM (active)
same,Potency,[2],10.5 µM (active) and 7.31 µM (active)
same,Potency,[3],18.7 µM (active) and 1.16 µM (active)
same,Potency,[4],1.66 µM (active) and 1.64 µM (active)
same,Potency,[5],11.8 µM (active) and 1.84 µM (active)
CC=C(C)C(=O)O[C@H]1C(C)=C[C@]23C(=O)[C@@H](C=C(CO)[C@@H](O)[C@]12O)[C@H]1[C@@H](C[C@H]3C)C1(C)C,max response,[1],2.46%
same,Potency,[2],26.4 µM (active)
same,outcome,[3],inactive
same,max response,[4],-20.1%
same,max response,[5],-20.8%
Cc1cnc(C(=O)O)c[n+]1[O-],Potency,[6],inactive
same,outcome,[7],inactive
same,Potency,[8],inactive
same,Potency,[9],inactive
same,Potency,[10],inactive
same,max response,[1],4.3%
same,outcome,[2],inactive
same,outcome,[3],inactive
same,max response,[4],1.54% and 2.87% and -1.62%
same,outcome,[4],inactive
same,max response,[5],-3.95%

# From PubChem BioAssay (NCATS)
